High-throughput results from PubChem BioAssay.
This is a sample that favours compounds with a hit; in the whole collection about 28% have one here.
CYP2C9 act = activators of human CYP2C9. P11712. recombinant CYP2C9, luciferin-H conversion, luminescence; active compounds read high; factor 1 = untreated enzyme, 0 = blocked. activation factor at 5 µM. 96,000 tested, 1.4% active. AID 1024;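 active = activation factor of 2 or more for CYP2C9 at a 5 µM dose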
DAT uptake mod = human DAT dopamine uptake with cocaine, either direction; AID 449768; LLC-PK1 hDAT cells, [14C]-dopamine uptake with cocaine IC80; actives deviate in either direction; B-score at 10 µM; 110,000 tested, 1.3% active; Q01959;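 active = Z score or B-score, a plate-position-corrected score, falls beyond the plate's 99.7% confidence bounds, in either direction; inactive = both scores lie inside the 99.7% bounds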
CYP2C19 inh = inhibitors of human CYP2C19 | P33261 | CYP2C19 Supersomes, luciferin-H EGE luminescence, 30 min | inhibition, % at 5 µM | 96,000 tested, 21% active;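 active = CYP2C19 inhibition above a set limit at 5 µM in the primary screen, cut at about 50% in these data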
D1 allo mod = allosterically modulates the human D1 dopamine receptor; P21728; HEK293 D1, CRE-luciferase, dopamine EC30 potentiation; actives deviate in either direction; B-score at 10 µM; 58,000 tested, 5.9% active; AID 641;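 active = luminescence count or its row- and column-corrected plate score outside the 99.7% band of the plate's sample wells, on either side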
Target sequence (P21728 whole entry, looked up): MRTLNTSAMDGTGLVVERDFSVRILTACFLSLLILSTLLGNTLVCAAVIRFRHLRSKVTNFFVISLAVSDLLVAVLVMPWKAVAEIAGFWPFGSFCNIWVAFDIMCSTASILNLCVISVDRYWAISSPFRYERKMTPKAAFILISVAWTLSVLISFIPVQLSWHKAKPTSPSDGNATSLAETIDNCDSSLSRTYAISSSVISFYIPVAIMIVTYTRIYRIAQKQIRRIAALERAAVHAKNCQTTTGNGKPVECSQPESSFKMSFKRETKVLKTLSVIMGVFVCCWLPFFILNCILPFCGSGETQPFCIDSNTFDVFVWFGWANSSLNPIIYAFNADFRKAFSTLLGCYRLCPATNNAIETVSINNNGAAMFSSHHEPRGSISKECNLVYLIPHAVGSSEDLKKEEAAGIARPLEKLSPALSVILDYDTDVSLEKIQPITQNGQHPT
CYP2C9 inhib = inhibitors of human CYP2C9; CYP2C9 Supersomes, luciferin-H conversion, luminescence; inhibition, % at 5 µM; 96,000 tested, 20% active;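 active = blocking of liver enzyme CYP2C9 beyond about 50% at 5 µM, limit read from the data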
CYP2C19 act = increases human CYP2C19 enzyme activity. AID 1025. P33261. recombinant CYP2C19, luciferin-H EGE luminescence; active compounds read high; 0 = fully inhibited enzyme, 1 = untreated enzyme. activation factor at 5 µM. 96,000 tested, under 10 active;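 active = activation factor of at least 2 at 5 µM in the primary screen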
Each line names hits and unclear results; the compound was inactive in the other large screens.

Clc1ccccc1-c1nnn(Cc2ccc(-c3nn[nH]n3)cc2)n1	CYP2C19 inh 68.5, CYP2C9 inhib 85.5
O=C(NCCCn1ccnc1)Nc1cccc(Cl)c1	CYP2C19 inh 95.8, CYP2C9 inhib 100.0
CCn1c(SCc2nc3ccccc3c(=O)[nH]2)nnc1-c1cccnc1	CYP2C19 inh 90.3
Cc1ccc2c(c1)cc(CN(Cc1ccc3c(c1)OCO3)C(=O)c1ccccc1)c1nnnn12	none (no result: D1 allo mod)
Cc1ccc(S(=O)(=O)N2CCC(=O)N(CCOC(=O)Nc3ccc(F)cc3)CC2)cc1	none (no result: CYP2C9 act, CYP2C19 inh, D1 allo mod, CYP2C9 inhib, CYP2C19 act)
COC(=O)C1=CN(CC2CCCO2)C=C(C(=O)OC)C1c1ccsc1 (stereo not given)	CYP2C9 inhib 52
C=CCNC(=O)CSc1nc2cc(C(=O)OCC)ccc2n1CC	CYP2C19 inh 96, CYP2C9 inhib 75 (no result: D1 allo mod)
COCCN1Cc2cccc(C(=O)Nc3cccc(OC)c3)c2C1=O	none
O=C(CN1CCCCC1)N1CCCc2ccccc21	none (no result: D1 allo mod)
c1ccc(Cc2nnc3sc(-c4ccccn4)nn23)cc1	CYP2C19 inh 92.5, CYP2C9 inhib 63.4
O=C(CSc1nnc(-c2ccccc2)n1C1CCCCC1)Nc1ccc(S(=O)(=O)Nc2ccccn2)cc1	none (no result: D1 allo mod)
COc1ccc(N2CCN(c3nc4c(c(=O)[nH]c(=O)n4C)n3CCCc3ccccc3)CC2)cc1	none (no result: CYP2C9 act, DAT uptake mod, CYP2C19 inh, CYP2C9 inhib, CYP2C19 act)
COc1ccc(OCCCC(=O)Nc2ccc3c(c2)OCCO3)cc1	CYP2C19 inh 76.3, CYP2C9 inhib 86.1
CC[C@H]1OC(=O)[C@H](C)[C@@H](O[C@H]2C[C@@](C)(OC)[C@@H](O)[C@H](C)O2)[C@H](C)[C@@H](O[C@@H]2O[C@H](C)C[C@H](N(C)C)[C@H]2O)[C@](C)(O)C[C@@H](C)CN(C)[C@H](C)[C@@H](O)[C@]1(C)O	none (no result: CYP2C9 act, CYP2C19 inh, D1 allo mod, CYP2C9 inhib, CYP2C19 act)
COc1ccc(-c2noc(CCCC(=O)O)n2)cc1	D1 allo mod -5.55
O=[N+]([O-])c1ccc2nc(/C=C/c3ccc(Cl)cc3)[nH]c2c1	none (no result: D1 allo mod)
COc1ccc(C2(C(N)=O)CCCCC2)cc1OC	D1 allo mod 8.46
Cn1c2ccccc2c2c(C(=O)NCCCN3CCCC3=O)cn(C3CCCCC3)c(=O)c21	CYP2C9 inhib 55
COCCCn1cnc2c(c1=O)c1nc3ccccc3nc1n2CCc1ccccc1	CYP2C9 inhib 58 (no result: D1 allo mod)
CCC1=C(OC(=O)N(CC)CC)N2C(=O)OC(=NCC3CC3)[C@]2(C)[C@H]2C1=CC[C@H]1C(=O)N(CC)C(=O)[C@H]12	none (no result: CYP2C9 act, CYP2C19 inh, D1 allo mod, CYP2C9 inhib, CYP2C19 act)
CC(=O)c1ccc(-c2nc3ccccc3n2C)o1	CYP2C19 inh 61
Cc1nn2c3c(cnc2c1-c1ccccc1)C(=O)CC(c1ccccc1)C3 (stereo not given)	CYP2C9 inhib 54 (no result: D1 allo mod)
CC1CCN(C(=O)C2CCN(C(=O)c3cc4sccc4n3Cc3ccc(F)cc3)CC2)CC1	CYP2C9 inhib 73 (no result: D1 allo mod)
CCn1c(SCC(=O)Nc2nc(C)c(C)s2)nnc1-c1cccs1	none (no result: CYP2C9 act, CYP2C19 inh, D1 allo mod, CYP2C9 inhib, CYP2C19 act)
O=C1C2ON(c3ccccc3)C(c3ccncc3)C2C(=O)N1c1ccc(Br)cc1 (stereo not given)	CYP2C19 inh 100.4, CYP2C9 inhib 98.7 (no result: D1 allo mod)
CSc1cccc(NC(=O)CN(Cc2ccc(Cl)cc2)S(C)(=O)=O)c1	CYP2C19 inh 92.0, CYP2C9 inhib 91.8 (no result: D1 allo mod)
COc1ccc(Cl)cc1N1C(=O)C2CCCN2C1c1ccccc1F (stereo not given)	none
COC(=O)C1CCN(C(=O)N2CCOCC2)CC1	none
Cn1c(CSc2nc3ccccc3s2)nnc1SCC(=O)NCCCN1CCOCC1	none (no result: CYP2C9 act, CYP2C19 inh, D1 allo mod, CYP2C9 inhib, CYP2C19 act)
COc1ccc(C)cc1NC(=O)C1CCCN(S(=O)(=O)c2c(C)noc2/C=C/N(C)C)C1 (stereo not given)	none (no result: CYP2C9 act, DAT uptake mod, CYP2C19 inh, CYP2C9 inhib, CYP2C19 act)
CC(=O)/C(=C/N(C)C)Sc1ccc(C)cc1	CYP2C19 inh 73 (no result: D1 allo mod)
Cc1ccnc(NC(=O)Nc2cccc(F)c2)c1	D1 allo mod -5.3
O=C(CCCSc1nc(-c2ccco2)cc(C(F)(F)F)n1)NCc1cccs1	CYP2C9 inhib 79.5
CC(=O)Nc1cccc(NC(=O)C2CCCN2C(=O)Nc2ccccc2C)c1 (stereo not given)	none
CC(O)CNc1nc2c(c(=O)n(C)c(=O)n2C)n1C/C=C/c1ccccc1 (stereo not given)	none
Clc1ccc(C2CC(c3ccco3)n3ncnc3N2)cc1Cl (stereo not given)	none (no result: CYP2C9 act, CYP2C19 inh, CYP2C9 inhib, CYP2C19 act)
CCOC(=O)C1CCCN(C(=O)Nc2ccccc2)C1 (stereo not given)	none (no result: D1 allo mod)
Cc1[nH]c(=O)[nH]c(=O)c1S(=O)(=O)N(C)Cc1ccccc1	none
Cn1c(=O)[nH]c(=O)c2c1nc(N1CCOCC1)n2CCCSc1ncccn1	none
C=CCOc1c(CNc2ncn[nH]2)cccc1OC	none (no result: D1 allo mod)
O=C(CC1(O)C(=O)N(Cc2ccc3c(c2)OCO3)c2ccccc21)c1ccccc1 (stereo not given)	none
COc1cc(C2c3c(oc4ccccc4c3=O)C(=O)N2Cc2ccncc2)ccc1O (stereo not given)	CYP2C9 inhib 73
Cc1cc(C(=O)Nc2cccc(C(=O)O)c2)oc1C	CYP2C19 inh 66.4, D1 allo mod -4.35
Cc1ccc(-c2csc(NC(=O)CSC3=NCCS3)n2)cc1	none (no result: CYP2C9 act, CYP2C19 inh, D1 allo mod, CYP2C9 inhib, CYP2C19 act)
COc1ccc(-c2cnn(C3CCS(=O)(=O)C3)c2N)cc1 (stereo not given)	none (no result: D1 allo mod)
CC(C)CC(NC(=O)OC(C)(C)C)C(=O)NCc1ccccc1 (stereo not given)	none (no result: D1 allo mod)
Cc1nnc(NC(=O)c2ccc3c(c2)C(=O)N(CCC(C)C)C3=O)s1	none (no result: D1 allo mod)
CC1CC(=O)C=C(O)C1C(=O)OC(C)(C)C (stereo not given)	none
O=C(NCc1ccco1)C(NS(=O)(=O)c1cccc2nsnc12)c1ccccc1 (stereo not given)	none
CCOc1nc(C)nc(NC(=O)NS(=O)(=O)c2ccccc2Cl)n1	none (no result: DAT uptake mod, D1 allo mod)
O=C(CN1CCN(Cc2ccc(F)cc2Cl)C1=O)NCCc1ccc(Cl)cc1	CYP2C9 inhib 67.2 (no result: D1 allo mod)
O=S(=O)(NCC(c1cccnc1)N1CCN(c2ccccc2F)CC1)c1cccs1 (stereo not given)	CYP2C19 inh 85.8, CYP2C9 inhib 66.3 (no result: D1 allo mod)
CC(C)Cc1cc(C(=O)NCc2cccs2)no1	CYP2C19 inh 80
O=C(O)CCC(=O)Nc1ccc(Cc2ccc(NC(=O)CCC(=O)O)cc2)cc1	none (no result: D1 allo mod)
O=C(CSc1nc2cc(Cl)ccc2s1)c1ccco1	CYP2C19 inh 88.9 (no result: D1 allo mod)
COc1cc(C)c(N)cc1C(C)C	CYP2C19 inh 88.4, CYP2C9 inhib 56.8
COc1ccccc1CC(=O)Nc1cc(Cl)ccc1O	CYP2C19 inh 51 (no result: D1 allo mod)
Clc1ccc2oc(-c3ccccn3)nc2c1	none
Cc1cc(NS(=O)(=O)c2ccc(Br)s2)no1	none (no result: CYP2C9 act, CYP2C19 inh, CYP2C9 inhib, CYP2C19 act)
CC(NC(=O)c1ccccc1Br)c1nnc(SCc2ccc([N+](=O)[O-])cc2)n1C (stereo not given)	none (no result: D1 allo mod)
O=C(NCc1ccccc1)c1n[nH]nc1-c1ccccc1O	CYP2C19 inh 73, CYP2C9 inhib 52
CC(C)CC(C(=O)NCC1CCCO1)N(C(=O)Cn1nnc(-c2ccc(F)cc2)n1)c1ccccc1F (stereo not given)	none (no result: D1 allo mod)
Cc1cccc(C)c1NC(=O)NC1(C(=O)NCCCN2CCOCC2)CCCCC1	none (no result: CYP2C9 act, CYP2C19 inh, D1 allo mod, CYP2C9 inhib, CYP2C19 act)
COc1cccc(C=Nc2cccnc2)c1O	DAT uptake mod -6.95
CCOCCCNC(=O)C(c1ccc(Cl)cc1)N1CCC2(CC1)OCCO2 (stereo not given)	DAT uptake mod -8.5, CYP2C19 inh 59
Cc1cc(C)c[n+](-c2nc([O-])sc2C=O)c1	none (no result: D1 allo mod)
CCCCNC(=O)CSc1nc2ccccc2c(=O)n1C1CCCC1	CYP2C9 inhib 56
Cc1ccc(Cn2nnnc2CN2CCC(c3nc4ccc(Cl)cc4[nH]3)CC2)cc1	CYP2C19 inh 89, CYP2C9 inhib 90 (no result: D1 allo mod)
Cc1nc2c3cc(Cl)ccc3n(CCN3CCCCC3)c2s1	none (no result: D1 allo mod)
